{"source": "the supplement of paper PMC4166925", "note": "± gives the standard deviation of the averaged measurements. In all, about 33,000 sequences were measured (“E-score (dimensionless, -0.5 to 0.5)”: median about -0.046, highest 2% from about 0.36 on). This excerpt belongs to a sample that is enriched for the highest values.", "data": [{"system": "T1, SpTbr T-box DNA-binding domain (GST fusion)", "T1 sequence": "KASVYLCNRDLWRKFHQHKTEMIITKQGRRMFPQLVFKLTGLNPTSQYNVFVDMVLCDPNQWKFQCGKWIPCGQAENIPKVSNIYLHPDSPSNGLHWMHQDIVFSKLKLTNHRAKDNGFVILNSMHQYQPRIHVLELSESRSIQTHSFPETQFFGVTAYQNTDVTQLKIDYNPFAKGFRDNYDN", "assay": "PBM E-score of 8-mer (E-score (dimensionless, -0.5 to 0.5)); Tbr is Tbrain of the sea star Patiria miniata (Pm) or the sea urchin Strongylocentrotus purpuratus (Sp); higher = stronger binding preference", "conditions": "the construct has about 5 more residues each side", "how_it_was_run": "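Primer extension turned Universal Agilent oligonucleotide arrays double-stranded. They were incubated with 200 nM protein in PBS (pH 7.5); the protein was a GST-fused Tbr T-box DNA-binding domain expressed in BL21 E. coli at 20 °C and purified on glutathione. Every ungapped 8-mer was scored from the scanned, quantified probe intensities, and the Universal PBM Analysis Suite gave each an enrichment E-score averaged over duplicate arrays.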", "values": [{"sequence": "ACGTGCCG", "PBM E-score of 8-mer": "0.199 ± 0.058"}, {"sequence": "CGTGCCAC", "PBM E-score of 8-mer": "0.254 ± 0.041"}, {"sequence": "CGTTCGCA", "PBM E-score of 8-mer": "0.411 ± 0.0075"}, {"sequence": "CAACCTGA", "PBM E-score of 8-mer": "-0.0529 ± 0.059"}, {"sequence": "CAGGACTA", "PBM E-score of 8-mer": "-0.191 ± 0.029"}, {"sequence": "CCCGAGGG", "PBM E-score of 8-mer": "-0.341 ± 0.026"}, {"sequence": "GGCGCGCA", "PBM E-score of 8-mer": "0.153 ± 0.047"}, {"sequence": "CACCTCGA", "PBM E-score of 8-mer": "0.44517 ± 8.5e-05"}, {"sequence": "CAGGTGCA", "PBM E-score of 8-mer": "0.265 ± 0.028"}, {"sequence": "GGTGCTAC", "PBM E-score of 8-mer": "0.42 ± 0.007"}, {"sequence": "AGTGGAGC", "PBM E-score of 8-mer": "-0.0127 ± 0.11"}, {"sequence": "GACCTTCC", "PBM E-score of 8-mer": "-0.00679 ± 0.036"}, {"sequence": "AGTGTCAT", "PBM E-score of 8-mer": "0.405 ± 0.017"}, {"sequence": "CACAGGGG", "PBM E-score of 8-mer": "0.0864 ± 0.031"}, {"sequence": "GACACTTA", "PBM E-score of 8-mer": "0.393 ± 0.0065"}, {"sequence": "ACAAGGTA", "PBM E-score of 8-mer": "0.0584 ± 0.021"}, {"sequence": "ATCTCCAC", "PBM E-score of 8-mer": "0.0376 ± 0.0077"}, {"sequence": "GGAGCAAC", "PBM E-score of 8-mer": "0.0231 ± 0.049"}, {"sequence": "GTGGCAAA", "PBM E-score of 8-mer": "0.309 ± 0.024"}, {"sequence": "GAGGATGC", "PBM E-score of 8-mer": "-0.0317 ± 0.049"}, {"sequence": "CAGATCAG", "PBM E-score of 8-mer": "-0.0587 ± 0.00064"}, {"sequence": "TAGGGCGA", "PBM E-score of 8-mer": "-0.00769 ± 0.086"}, {"sequence": "GCATGGGC", "PBM E-score of 8-mer": "-0.0364 ± 0.0065"}, {"sequence": "ACGTCACG", "PBM E-score of 8-mer": "0.217 ± 0.057"}, {"sequence": "GATCGCTA", "PBM E-score of 8-mer": "0.136 ± 0.022"}, {"sequence": "AGTTGCGC", "PBM E-score of 8-mer": "0.13 ± 0.063"}, {"sequence": "AGTTACTG", "PBM E-score of 8-mer": "-0.0684 ± 0.048"}, {"sequence": "GATAACGC", "PBM E-score of 8-mer": "0.288 ± 0.011"}, {"sequence": "CAGCGCAA", "PBM E-score of 8-mer": "-0.0911 ± 0.0026"}, {"sequence": "ACACCTGG", "PBM E-score of 8-mer": "0.44 ± 0.029"}, {"sequence": "ATCACTTA", "PBM E-score of 8-mer": "0.0863 ± 0.053"}, {"sequence": "CCCGCTTC", "PBM E-score of 8-mer": "0.139 ± 0.082"}, {"sequence": "ATCTCACA", "PBM E-score of 8-mer": "0.372 ± 0.0029"}, {"sequence": "AGGCGTTA", "PBM E-score of 8-mer": "0.434 ± 0.018"}, {"sequence": "AACCACCC", "PBM E-score of 8-mer": "-0.022 ± 0.044"}, {"sequence": "TACGACTA", "PBM E-score of 8-mer": "-0.13 ± 0.016"}, {"sequence": "GGCTCACA", "PBM E-score of 8-mer": "0.161 ± 0.053"}, {"sequence": "AGTTAACA", "PBM E-score of 8-mer": "0.334 ± 0.023"}, {"sequence": "CACCTACC", "PBM E-score of 8-mer": "0.394 ± 0.01"}, {"sequence": "ACGTTCAA", "PBM E-score of 8-mer": "-0.145 ± 0.032"}, {"sequence": "AGACTGAT", "PBM E-score of 8-mer": "-0.168 ± 0.062"}, {"sequence": "CTTGGAAC", "PBM E-score of 8-mer": "-0.26 ± 0.046"}, {"sequence": "GAGTGTTA", "PBM E-score of 8-mer": "0.386 ± 0.021"}, {"sequence": "GCCGGTCC", "PBM E-score of 8-mer": "-0.235 ± 0.075"}, {"sequence": "ATGTGGGA", "PBM E-score of 8-mer": "0.234 ± 0.041"}, {"sequence": "CAAGTGTC", "PBM E-score of 8-mer": "0.351 ± 0.012"}, {"sequence": "CGACCCAC", "PBM E-score of 8-mer": "0.00361 ± 0.024"}, {"sequence": "CGTTGTTA", "PBM E-score of 8-mer": "0.142 ± 0.034"}, {"sequence": "TACGTGAA", "PBM E-score of 8-mer": "0.0338 ± 0.073"}, {"sequence": "ACGTCGAC", "PBM E-score of 8-mer": "0.0807 ± 0.016"}, {"sequence": "CCTCTGCA", "PBM E-score of 8-mer": "-0.1407 ± 0.00062"}, {"sequence": "CTTTAAGC", "PBM E-score of 8-mer": "-0.136 ± 0.004"}, {"sequence": "CCCTGTAA", "PBM E-score of 8-mer": "0.137 ± 0.0029"}, {"sequence": "ATCGCACA", "PBM E-score of 8-mer": "0.366 ± 0.0063"}, {"sequence": "GGAAGCAA", "PBM E-score of 8-mer": "-0.216 ± 0.074"}, {"sequence": "TCGCGCCA", "PBM E-score of 8-mer": "0.384 ± 0.009"}, {"sequence": "ACGAAGCC", "PBM E-score of 8-mer": "-0.00822 ± 0.065"}, {"sequence": "CCGCACCA", "PBM E-score of 8-mer": "0.186 ± 0.032"}, {"sequence": "AAAAGGTG", "PBM E-score of 8-mer": "0.41 ± 0.0094"}, {"sequence": "CTTCGCAC", "PBM E-score of 8-mer": "0.461 ± 0.015"}, {"sequence": "CCCACCCG", "PBM E-score of 8-mer": "0.0685 ± 0.054"}, {"sequence": "AGCTACAA", "PBM E-score of 8-mer": "-0.161 ± 0.011"}, {"sequence": "ACGTGTGA", "PBM E-score of 8-mer": "0.4797 ± 0.0017"}, {"sequence": "CTGTGTCA", "PBM E-score of 8-mer": "0.247 ± 0.015"}, {"sequence": "GATTTCAC", "PBM E-score of 8-mer": "0.332 ± 0.023"}, {"sequence": "ATGGGGGG", "PBM E-score of 8-mer": "-0.172 ± 0.0088"}, {"sequence": "CCACACGG", "PBM E-score of 8-mer": "0.0912 ± 0.023"}, {"sequence": "AACAATGA", "PBM E-score of 8-mer": "0.0839 ± 0.096"}, {"sequence": "ATAACACG", "PBM E-score of 8-mer": "0.303 ± 0.033"}, {"sequence": "AGTGGCAG", "PBM E-score of 8-mer": "0.171 ± 0.033"}, {"sequence": "GGAGACAC", "PBM E-score of 8-mer": "0.193 ± 0.045"}, {"sequence": "ATAGCCAT", "PBM E-score of 8-mer": "-0.118 ± 0.018"}, {"sequence": "ACACCTTC", "PBM E-score of 8-mer": "0.4746 ± 0.0017"}, {"sequence": "CTGACAAC", "PBM E-score of 8-mer": "0.259 ± 0.018"}, {"sequence": "CGGCGCTA", "PBM E-score of 8-mer": "0.152 ± 0.019"}, {"sequence": "CAGTGACA", "PBM E-score of 8-mer": "0.329 ± 0.0062"}, {"sequence": "CCACCTCG", "PBM E-score of 8-mer": "0.228 ± 0.019"}, {"sequence": "CGTGGTCC", "PBM E-score of 8-mer": "-0.204 ± 0.045"}, {"sequence": "ACGCTGAG", "PBM E-score of 8-mer": "-0.115 ± 0.075"}, {"sequence": "CGACACCA", "PBM E-score of 8-mer": "0.387 ± 0.014"}, {"sequence": "CTCGCGAG", "PBM E-score of 8-mer": "0.284 ± 0.03"}, {"sequence": "CAGCGCAG", "PBM E-score of 8-mer": "-0.14 ± 0.069"}, {"sequence": "ACGTTCAC", "PBM E-score of 8-mer": "0.369 ± 0.0053"}, {"sequence": "CAAGTGGG", "PBM E-score of 8-mer": "0.265 ± 0.022"}, {"sequence": "CCGTGAAC", "PBM E-score of 8-mer": "0.353 ± 0.0099"}, {"sequence": "CAGGCCTC", "PBM E-score of 8-mer": "-0.159 ± 0.029"}, {"sequence": "ATGGCACC", "PBM E-score of 8-mer": "0.3573 ± 0.0028"}]}]}
